MITF inh – blocks human microphthalmia-associated transcription factor; O75030; AID 1259374; AlphaScreen MITF homodimerization, bead proximity signal; 650,000 compounds, 0.91% hits; inhibition, % at 2.6 µM; in the data active = inhibition above about 50%;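 note: 0% = vehicle wells with protein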
FBW7 activator – activators of human E3 ligase FBW7; Q969H0; normalized activity (activation), % at 26.1 µM; 650,000 compounds, 0.13% hits; AlphaScreen FBW7–phospho-cyclin E peptide binding, activator screen; in the data active = normalized activity above about 1.9%;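 note: purified mutant Fbw7 with reduced substrate affinity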
Target sequence (Q969H0 whole entry, looked up): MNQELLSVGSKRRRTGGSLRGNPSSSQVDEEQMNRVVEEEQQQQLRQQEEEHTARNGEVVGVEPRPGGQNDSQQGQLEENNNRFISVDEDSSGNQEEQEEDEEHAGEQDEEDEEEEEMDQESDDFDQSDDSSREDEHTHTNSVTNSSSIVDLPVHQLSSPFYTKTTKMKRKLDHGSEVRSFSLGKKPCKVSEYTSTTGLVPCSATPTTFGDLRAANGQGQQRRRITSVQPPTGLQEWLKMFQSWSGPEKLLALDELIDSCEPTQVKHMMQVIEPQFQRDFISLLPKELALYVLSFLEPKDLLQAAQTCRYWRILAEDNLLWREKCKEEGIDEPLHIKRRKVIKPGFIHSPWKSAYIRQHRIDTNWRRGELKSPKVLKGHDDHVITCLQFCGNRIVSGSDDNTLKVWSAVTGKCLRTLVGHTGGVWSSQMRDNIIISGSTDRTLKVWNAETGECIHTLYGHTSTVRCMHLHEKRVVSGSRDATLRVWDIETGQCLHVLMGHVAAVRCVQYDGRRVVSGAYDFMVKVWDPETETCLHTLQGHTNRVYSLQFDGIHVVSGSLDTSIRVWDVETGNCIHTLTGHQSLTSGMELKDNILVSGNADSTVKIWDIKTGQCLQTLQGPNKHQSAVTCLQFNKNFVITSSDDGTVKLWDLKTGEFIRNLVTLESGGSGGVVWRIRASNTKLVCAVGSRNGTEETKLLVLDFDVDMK
GPR151 activ – human GPR151 activation | Q8TDV0 | PathHunter beta-arrestin GPR151 cells, luminescence | activation, % at 11.2 µM | 650,000 compounds, 1% hits; in the data active = activation above about 4.9%;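 note: 0% = median of compound wells and 100% = cells with positive control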
TEAD-YAP inh – TEAD-YAP interaction inhibition. HEK-TIYL cells, TEAD-Gal4/YAP UAS-luciferase luminescence. inhibition, % at 9.12 µM. 640,000 compounds, 1.4% hits; in the data active = inhibition above about 32%;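 note: 0% = median of test compound wells and 100% = reference inhibitor wells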
Numbers without * were called inactive; ! = a repeat was not active. In the library only some 3.5% were active in any assay of this set; here they are far more common.

For COc1cccc(-c2nc(C(N)=O)c3[nH]c(=O)n(CCc4ccccc4)c3n2)c1 the results were MITF inh 4.1, FBW7 activator -0.1, GPR151 activ 0.4 and TEAD-YAP inh 2.8.
`CCCNS(=O)(=O)c1ccc(F)c(C(=O)Nc2cc(C)ccc2OC)c1` gave MITF inh -3.2, FBW7 activator -0.1, GPR151 activ 0.1 and TEAD-YAP inh -2.1.
Screening CCCc1ccc(C(=O)Nc2nc3ccccc3s2)cc1 returned MITF inh 3.0, FBW7 activator 0.0, GPR151 activ -2.9 and TEAD-YAP inh 38.0*.
For Cc1ccc(C(=O)c2c(C)[n+](-c3ccccc3)c3scc(C)n23)cc1 the results were MITF inh 11.5, FBW7 activator 0.0, GPR151 activ 2.1 and TEAD-YAP inh 34.4*.
COc1ccc(N=C2NC(=O)/C(=C\c3cc(OC)ccc3OC)S2)cc1 was read as MITF inh -17.4, FBW7 activator -0.1, GPR151 activ 2.7 and TEAD-YAP inh 19.1.
`O=c1oc2ccc(Cl)cc2c(=O)n1-c1cccc(C(F)(F)F)c1` gave MITF inh -19.2, FBW7 activator -0.1, GPR151 activ 0.0 and TEAD-YAP inh 76.0*.
Screening COc1ccc(CCNC(=O)c2cccc(NCCN3CCOCC3)n2)cc1 returned MITF inh -4.0, FBW7 activator -0.1, GPR151 activ -0.6 and TEAD-YAP inh 3.8.
CCCS(=O)(=O)N1CCC(CO)(Cc2ccc(OC)cc2)CC1 was read as MITF inh 0.0, FBW7 activator -0.1, GPR151 activ 0.5 and TEAD-YAP inh 5.3.
For O=C(CSc1ccc2nnc(-c3cccnc3)n2n1)Nc1ccc(Cl)cc1 the results were MITF inh -2.8, FBW7 activator 0.1, GPR151 activ -0.5 and TEAD-YAP inh -9.6.
COc1ccc(-c2cc(=O)c3cc(C)ccc3o2)cc1 was read as MITF inh -8.8, FBW7 activator -0.1, GPR151 activ -4.9 and TEAD-YAP inh 18.1.
COc1ccc(COC(=O)C2=C(C)NC(=O)CC2c2ccccc2[N+](=O)[O-])cc1 (stereo unspecified) was read as MITF inh 21.3, FBW7 activator 0.1, GPR151 activ -0.9 and TEAD-YAP inh -1.4.
Screening C=CCN(CC=C)CC(O)COc1ccccc1 (stereo unspecified) returned MITF inh 36.6, FBW7 activator 0.1, GPR151 activ 1.2 and TEAD-YAP inh 4.7.
For Cc1ccc2c(c1)sc(=NC(=O)c1cccs1)n2C the results were MITF inh 9.4, FBW7 activator 0.1, GPR151 activ -8.6 and TEAD-YAP inh 74.1*.
For O=C(c1cccc(I)c1)N1CCCc2ccccc21 the results were MITF inh 10.3, FBW7 activator 2.3*, GPR151 activ -0.9 and TEAD-YAP inh -8.2.
For CCOC(=O)N1CCN(c2cc(NC(C)C)c3c4c(onc24)-c2ccccc2C3=O)CC1 the results were MITF inh 70.7*, FBW7 activator -1.3, GPR151 activ 1.5 and TEAD-YAP inh 10.5.
Screening O=C(NC1CCN(Cc2ccccc2)CC1)c1ccc2cncc(-c3ccccc3)c2n1 returned MITF inh 16.2, FBW7 activator -0.2, GPR151 activ 1.3 and TEAD-YAP inh 65.2*.
Screening CC(C)N(CCNc1nc(N2CCOCC2)nc2c1ncn2-c1ccsc1)C(C)C returned MITF inh 1.7, FBW7 activator 0.0, GPR151 activ 0.4 and TEAD-YAP inh 55.3*.
`COc1cc(-c2cnc3c(NCc4ccncc4)nccn23)cc(OC)c1OC` gave MITF inh -1.4, FBW7 activator -0.5, GPR151 activ 0.2 and TEAD-YAP inh -7.8.
CCOC(=O)c1[nH]c(C)c(C(=O)NCCc2ccc(OC)c(OC)c2)c1C was read as MITF inh 11.0, FBW7 activator -0.2, GPR151 activ 1.0 and TEAD-YAP inh -2.2.
For Cc1ccc2c(c1)c(=O)c1ccccc1n2CCCC(=O)Nc1ccc(Br)cc1C the results were MITF inh -6.7, FBW7 activator 0.0, GPR151 activ -0.2 and TEAD-YAP inh 2.1.
`CC(=O)Nc1ccc(N(C)C(C)=O)cc1` gave MITF inh 6.5, FBW7 activator 0.0, GPR151 activ 0.0 and TEAD-YAP inh 1.2.
CCOC(=O)C1=CN(Cc2ccc(F)cc2)C=C(C(=O)OCC)C1c1ccc(SC)cc1 was read as MITF inh -7.8, FBW7 activator 1.9*, GPR151 activ -0.5 and TEAD-YAP inh -6.8.
For CC[C@@]1(O)C(=O)OCc2c1cc1n(c2=O)Cc2cc3c(CN(C)C)c(O)ccc3nc2-1 the results were MITF inh 66.6*!, FBW7 activator -0.2, GPR151 activ -0.4 and TEAD-YAP inh 12.4.
Screening Nc1nc2cc3sc(N)nc3cc2s1 returned MITF inh -3.9, FBW7 activator 0.0, GPR151 activ -0.3 and TEAD-YAP inh -11.3.
`CCCn1ncc(C(=O)N[C@@H](C)Cn2nnc3ccccc32)c1C` gave MITF inh -1.1, FBW7 activator 0.0, GPR151 activ 0.6 and TEAD-YAP inh -1.2.
For COc1cccc(CN2CCC(C(=O)N3CCc4ccccc4C3)CC2)c1O the results were MITF inh 50.7*, FBW7 activator 0.7, GPR151 activ 1.1 and TEAD-YAP inh 1.0.
For COc1ccc(C(=O)Nn2c(SCc3ccc(C)cc3)nc3ccccc3c2=O)cc1 the results were MITF inh -3.3, FBW7 activator -0.1, GPR151 activ 2.1 and TEAD-YAP inh 38.0*.
`CCN(CC)S(=O)(=O)c1cccc(C(=O)Nc2nc(COc3ccccc3)cs2)c1` gave MITF inh 2.3, FBW7 activator 0.3, GPR151 activ 1.0 and TEAD-YAP inh 32.3*.
Screening Cc1ccnc(NC(=O)c2ccccc2Cl)c1 returned MITF inh 12.9, FBW7 activator 0.7, GPR151 activ -5.1 and TEAD-YAP inh 35.2*.
`Cc1cccc(NC(c2ccc3c(c2)OCO3)c2ccc3cccnc3c2O)n1` (stereo unspecified) gave MITF inh 14.7, FBW7 activator -0.1, GPR151 activ 0.3 and TEAD-YAP inh 80.4*.
Screening CCCN1C(=O)CCc2cc(NC(=O)C3CC3)ccc21 returned MITF inh 5.0, FBW7 activator 0.0, GPR151 activ 0.2 and TEAD-YAP inh 5.7.
For CCOC(=O)c1[nH]c(C)c(C(=O)Nc2cccc(OC)c2)c1C the results were MITF inh 14.5, FBW7 activator 0.0, GPR151 activ 1.0 and TEAD-YAP inh -2.5.
Screening O=C(NCc1cccs1)C1CCN(C(=O)Nc2ccc(Cl)cc2)CC1 returned MITF inh 14.2, FBW7 activator 2.4*, GPR151 activ -0.1 and TEAD-YAP inh -17.2.
`Fc1ccccc1OCCCn1cnc2ccccc21` gave MITF inh 5.4, FBW7 activator 0.1, GPR151 activ -0.4 and TEAD-YAP inh -18.0.
Screening CC1CCN(c2nc3ncccc3nc2-c2ccccc2)CC1 returned MITF inh 11.1, FBW7 activator 2.1*, GPR151 activ -0.3 and TEAD-YAP inh -1.5.
CCOc1cc(/C=C(/C#N)C(=O)Nc2ccc(O)cc2)ccc1O was read as MITF inh -11.5, FBW7 activator 0.0, GPR151 activ 0.7 and TEAD-YAP inh 49.7*.
`O=c1cc(CN2CCN(Cc3ccc4c(c3)OCO4)CC2)c2cc(O)c(O)cc2o1` gave MITF inh 90.5*, FBW7 activator -0.8, GPR151 activ 4.0 and TEAD-YAP inh -3.4.

Screens from PubChem.
